The whole screen tested about 16,000 compounds, of which about 5,800 (36%) were called active. About 23% were inconclusive and are not listed. Some of the results follow. Values without a mark were called inactive. The call rests on the fitted dose curve; in most records, active means well fitted curve in the direction sought with a large enough effect; inconclusive means small, poorly fitted or top-dose-only effect, or effect the other way; inactive means no such curve, though single readings can be large or run the other way.
On the % scale 0 is the no-effect control and ±100 the full control effect.

For the experiment, the target named is Cytochrome P450 2C19 (Homo sapiens) (UniProt P33261). In words: Cytochrome panel assay with activity outcomes. The settings on record: recombinant CYP, pro-luciferin dealkylation, luminescence, p450-cyp2c19; series mostly up to 57.1 µM; activity, negative = inhibition: at the top concentration.
Sequence of Cytochrome P450 2C19 (Homo sapiens) (P33261 whole entry, looked up): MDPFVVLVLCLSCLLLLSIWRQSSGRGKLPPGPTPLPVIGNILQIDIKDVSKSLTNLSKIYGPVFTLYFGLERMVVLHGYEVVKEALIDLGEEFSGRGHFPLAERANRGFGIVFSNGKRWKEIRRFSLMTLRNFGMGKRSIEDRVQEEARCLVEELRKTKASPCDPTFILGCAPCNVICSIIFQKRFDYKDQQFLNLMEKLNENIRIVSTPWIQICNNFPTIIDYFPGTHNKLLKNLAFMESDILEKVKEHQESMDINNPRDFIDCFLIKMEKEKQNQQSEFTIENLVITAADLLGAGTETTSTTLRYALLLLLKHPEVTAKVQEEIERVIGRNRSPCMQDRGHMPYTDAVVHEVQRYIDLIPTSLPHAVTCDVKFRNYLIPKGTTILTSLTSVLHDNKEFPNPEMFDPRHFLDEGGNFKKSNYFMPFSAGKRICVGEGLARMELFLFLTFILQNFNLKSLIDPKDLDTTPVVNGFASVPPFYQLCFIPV
For the compound `O=C(O)[C@@H]1CCCN1`, the “activity, negative = inhibition” value was 19.4% [at 11.4 µM].

For orientation: AC50 means the concentration giving half of the maximal activity seen. `CCCCCCCCC(=O)N/N=C/c1cccc(Br)c1`: the concentration at half-maximal activity (AC50) is 2 µM (active).

On to `COC(=O)N1CCC2(CC1)CCN(c1ncccn1)CC2`, for which the “activity, negative = inhibition” value is 9.12%.

Take `Cc1cc(C)cc(-n2nnnc2-c2cn(C)nc2C(F)(F)F)c1`: the half-maximal activity concentration (AC50) was 2.51 µM (active).

Turning to `CCOc1cc(/C=C2\CCC/C(=C\c3cc(Cl)c(O)c(OCC)c3)C2=O)cc(Cl)c1O`, the AC50 is 15.8 µM (active).

For `O=C(/C=C/c1ccc(Br)cc1)NC1CCCCCC1`, the “activity, negative = inhibition” value was -28.3%.

Take `COc1ccc2nc(N3C(=O)CC(Cc4ccc(Cl)cc4)C3=O)sc2c1` (centres undefined): the AC50 is 3.55 µM (active).

As for `COc1ccc2c(c1)C(=NN)c1cc(OC)ccc1-2`, the AC50 was 8.91 µM (active).

Consider `COc1ccc(NC(=O)CSc2nc(C)c3c(c2C#N)CCCC3)cc1`, for which the AC50 is 1.12 µM (active).

`CCOC(=O)C1=C(C)NC2=C(C(=O)C(C(=O)OCC)C(c3ccc(OC)cc3)C2)C1c1ccccn1` (centres undefined): the AC50 is 20 µM (active).

Turning to `O=C(O)c1cccnc1C(=O)O`, the “activity, negative = inhibition” value is -5.23%.

In the case of `O=S(=O)(NCc1cn2ccsc2n1)c1ccc(Oc2ccccc2)cc1`, the concentration at half-maximal activity (AC50) is 10 µM (active).

Turning to `O=C(NNC(=S)NC(=O)c1cccnc1)c1ccccc1`, the “activity, negative = inhibition” value was -21.7%.

As to `N#Cc1cccc(NC(=O)N2CC[C@@]3(CCCN(C(=O)c4ccncc4)C3)C2)c1`, the AC50 entry was “inactive”.

On to `NCC[C@H]1CCC[C@H](CCN)N1`, for which the “activity, negative = inhibition” value is -4.62%.

As for `CC1=NNC(=S)NCCCN2CCN(CCCNC(=S)NN=C(C)C=NNC(=S)NCCCN3CCN(CCCNC(=S)NN=C1)CC3)CC2`, the activity, negative = inhibition was 27% [at 11.4 µM].

Consider `Cn1c(Oc2ccccc2)c(C=O)c2ccccc21`, for which the concentration at half-maximal activity (AC50) was 4.47 µM (active).

For the compound `Cc1ccc(-c2ccc(=O)n(CC(=O)NCCN(C)C)n2)cc1`, the “activity, negative = inhibition” value was -0.291%.

Turning to `CCCCN(C)CCCNC(=O)CCn1nc(-c2ccccc2)ccc1=O`, the “activity, negative = inhibition” value is -12.1%.

In the case of `CCOC(=O)c1cccc(C(=O)OCC)n1`, the “activity, negative = inhibition” value is -3.88%.

As for `CS(=O)(=O)Nc1cccc(-c2cncnc2-n2ccnc2)c1`, the “activity, negative = inhibition” value was -13.4%.

Consider `O=C(Nc1nnc(C2CC2)s1)c1cc(S(=O)(=O)N2CCN(c3ccccc3)CC2)ccc1Cl`, for which the concentration at half-maximal activity (AC50) is 7.08 µM (active).

For the compound `COc1cccc(CC(C(=O)Nc2cc(C)ccc2C)c2nn[nH]n2)c1OC` (centres undefined), the half-maximal activity concentration (AC50) was 11.2 µM (active).

For `CC1(C)CC(=O)C2=C(C1)Nc1cc3c(cc1C2c1ccc(F)cc1)OCO3` (centres undefined), the concentration at half-maximal activity (AC50) is 4.47 µM (active).

Turning to `O=C1CCC(c2ccccc2)=NN1c1nc2ccccc2s1`, the activity, negative = inhibition is 6.12% [at 11.4 µM].

As for `CCCCc1nc(SCC(=O)Nc2ncccn2)n[nH]1`, the AC50 entry was “inactive”.

As to `Cc1ccccc1NC(=O)CN1CCC(n2nnc3ccccc32)CC1`, the AC50 was 17.8 µM (active).

For the compound `Cc1ccc(OCCCC(=O)N2CCOCC2)cc1`, the half-maximal activity concentration (AC50) was 1.41 µM (active).

In the case of `c1ccc2c(Nc3ccncc3)nc(-c3ccc4c(c3)OCO4)nc2c1`, the concentration at half-maximal activity (AC50) is 3.98 µM (active).

On to `CCOC(=O)Cn1c(-c2ccccc2)nc2ccccc2c1=O`, for which the half-maximal activity concentration (AC50) is 7.08 µM (active).

For the compound `COc1ccccc1C(=O)N1CCN(c2ccccn2)CC1`, the concentration at half-maximal activity (AC50) was 7.08 µM (active).

In the case of `Cc1cccc(NC(=O)CSc2nc3ccccc3c3nc(CCc4c(C)n[nH]c4C)nn23)c1`, the AC50 was 7.94 µM (active).

Take `CN1CCN(c2ncc3nc(-c4ccc(Cl)cc4)c(=O)n(C4CC4)c3n2)CC1`: the “activity, negative = inhibition” value is -9.47%.

On to `N#Cc1cc2[nH]c(=O)c(=O)[nH]c2cc1[N+](=O)[O-]`, for which the “activity, negative = inhibition” value is -9.46%.

For the compound `CN(C)CCNC(=O)C(C(=O)c1ccc(F)cc1)n1ccccc1=O` (centres undefined), the “activity, negative = inhibition” value was -7.72%.

`O=C(O)C(Cl)(c1ccccc1)c1ccccc1`: the activity, negative = inhibition is -2.62% [at 11.4 µM].

`CNc1cc(CSC)nc(SCc2ccc(Cl)c(Cl)c2)n1`: the AC50 was 0.794 µM (active).

`Cc1ccc(OCC(O)Cn2c3ccccc3c3ccccc32)cc1` (centres undefined): the AC50 was 1.26 µM (active).

Consider `CCNc1ncc2nc(C)c(=O)n(Cc3cccs3)c2n1`, for which the “activity, negative = inhibition” value is -27.9%.

Regarding `N#Cc1nc(-c2cccs2)oc1NCc1ccccc1`, the concentration at half-maximal activity (AC50) was 1.58 µM (active).

`O=C(O)/C=C\[C@H](O)c1ccc(Cl)cc1`: the “activity, negative = inhibition” value was 36%.

`CN(C)c1ccc(-c2nc(N3CCNCC3)c3ccccc3n2)cc1`: the AC50 was 15.8 µM (active).

On to `Nc1ccc(C(=O)C[C@H](N)C(=O)O)cc1O`, for which the activity, negative = inhibition is -13.9% [at 11.4 µM].

Regarding `CNc1nc(-c2ccc(N(C)C)cc2)nc2ccccc12`, the AC50 is 25.1 µM (active).

With `COc1ccccc1COC(=O)Nc1c(C)nn(C)c1Cl`, the concentration at half-maximal activity (AC50) was 3.55 µM (active).

As for `Cc1c(C)c2c(c(C)c1O)CC[C@@](C)(C(=O)O)O2`, the activity, negative = inhibition was 9.1% [at 25.6 µM].

Regarding `O=C(O)CC(O)C(=O)O` (centres undefined), the “activity, negative = inhibition” value was 16.8%.

`CCCCSc1ccc2nc(-c3ccc(C#N)cc3)cn2c1`: the half-maximal activity concentration (AC50) was 4.47 µM (active).

As for `Fc1ccccc1NC(=S)NCCc1ccccc1`, the AC50 was 3.16 µM (active).

`CN(C)c1ccc(-c2cncnc2NCc2ccccc2)cc1`: the concentration at half-maximal activity (AC50) was 0.398 µM (active).

Consider `NC(=O)CSc1nc2sc(-c3ccccc3)cc2c(=O)n1N`, for which the AC50 was 15.8 µM (active).

For the compound `CC(C)(SCc1ccccc1)[C@H](N)C(=O)O`, the activity, negative = inhibition was 1.45% [at 11.4 µM].

With `CCOC(=O)c1[nH]c(C(=O)O)c(CCN(CC)CC)c1C`, the “activity, negative = inhibition” value is 7.09%.

On to `Cc1ncc([N+](=O)[O-])n1CCO`, for which the AC50 result is “inactive”.

Consider `CC(Oc1ccc(Cl)cc1)C(=O)/C=C/N(C)C` (centres undefined), for which the concentration at half-maximal activity (AC50) is 7.94 µM (active).

Consider `O=C(Nc1ccnc(-c2cccnc2)n1)c1cccc(Cl)c1Cl`, for which the AC50 was 2.82 µM (active).

For `CCOC(=O)N/N=C1/C[C@@H](O)[C@@H](O)[C@@H]2[C@@H]3C(=O)N(Cc4ccc5c(c4)OCO5)C(=O)[C@H]3CC[C@H]12`, the activity, negative = inhibition is -2.19% [at 11.4 µM].

In the case of `CC[C@@H](c1ccccc1)n1c(=O)n2n(c1=O)[C@H]1[C@H](O)[C@H]3O[C@@H]3/C(=N/OC/C=C(\C)CCC=C(C)C)[C@@H]1CC2`, the “activity, negative = inhibition” value was -35.5% [at 11.4 µM].

With `c1cc(NNc2cccc(-c3nn[nH]n3)c2)cc(-c2nn[nH]n2)c1`, the activity, negative = inhibition was 14.6% [at 11.4 µM].

In the case of `CC(=O)NN1C(=O)c2ccc(Oc3cccc([N+](=O)[O-])c3)cc2C1=O`, the half-maximal activity concentration (AC50) is 11.2 µM (active).

Consider `Cc1ccc(S(=O)(=O)N[C@H]2COC(=O)C/C=C\[C@@H](C)COC(=O)C/C=C\[C@@H]2C)cc1`, for which the “activity, negative = inhibition” value was 12.1% [at 11.4 µM].

Take `Cc1c2cccc(Sc3ccccc3)c2c2c3c(cccc13)[S+](c1ccccc1)C2` (centres undefined): the concentration at half-maximal activity (AC50) was 0.0631 µM (active).

Turning to `CC1=C(\C=C/C(C)=C/C=C\C(C)=C\C(=O)O)C(C)(C)CCC1`, the AC50 was 5.01 µM (active).

On to `COc1ccccc1CNc1ccnc(-c2c(C)noc2C)n1`, for which the AC50 is 1 µM (active).

Regarding `CC(=O)N1CCc2cc(Br)cc(S(=O)(=O)N3CCN(C(=O)c4ccco4)CC3)c21`, the half-maximal activity concentration (AC50) is 4.47 µM (active).

For `COC(=O)[C@@]1(Cc2ccccc2)[C@H]2c3cc(C(=O)N4CCCC4)n(Cc4c(CO)[nH]cc(C)c4=O)c3C[C@H]2CN1C(=O)c1ccccc1`, the AC50 is 10 µM (active).

For `CCn1c(SCc2cccc(C)c2)nnc1-c1ccc(C)cc1`, the half-maximal activity concentration (AC50) was 2.24 µM (active).

Regarding `NC(=Nc1ccccc1)NC(=O)c1nc(Cl)c(N)nc1N`, the “activity, negative = inhibition” value is -2.55%.

`O=C1C=C[C@@H](O)[C@H]2[C@@H]3C(=O)N(c4cccc(Oc5ccccc5)c4)C(=O)[C@@H]3CC[C@H]12`: the “activity, negative = inhibition” value is -33.5% [at 11.4 µM].

As to `O=C(O)C[C@@H](C(=O)O)C1c2ccccc2-c2ccccc21`, the activity, negative = inhibition was 26.9% [at 11.4 µM].

For `O=C1[C@H]2[C@H]3[C@H](O)[C@H](O)C/C(=N/OC[C@@H](O)COCc4ccco4)[C@H]3CC[C@@H]2C(=O)N1C[C@@H]1CCCO1`, the activity, negative = inhibition is -12.6% [at 11.4 µM].

In the case of `Cc1c(C)c(C)c(CC2(C)CSC2)c(CC2(C)CSC2)c1C`, the activity, negative = inhibition is 35.5% [at 11.4 µM].

As for `COC(=O)c1ccc(NC(=S)N2CCN(Cc3cccc(C)c3)CC2)cc1`, the AC50 is 4.47 µM (active).

Take `Oc1cccc2ccc(SSc3ccc4cccc(O)c4n3)nc12`: the AC50 was 3.16 µM (active).

Take `Cc1ccc(C(=O)N2CCN(c3ccc(C(F)(F)F)cn3)CC2)cc1`: the AC50 was 25.1 µM (active).

Take `c1ccc(Nc2ncnc3ccc(-c4ccc5c(c4)OCO5)cc23)cc1`: the “activity, negative = inhibition” value is -41.2%.

Turning to `CCN(CC)S(=O)(=O)c1ccc(C(=O)NC2=C(C(=O)OC)SCC2)cc1`, the concentration at half-maximal activity (AC50) was 8.91 µM (active).

`CCCCCCCCCCCCCCCCCCOC[C@@H](COP(=O)([O-])OCC[N+](C)(C)C)OC`: the “activity, negative = inhibition” value was 25.4%.

Consider `NCCNC(=O)c1ncsc1-c1cccc(F)c1`, for which the “activity, negative = inhibition” value was -22.7%.

With `OCCN1CCOCCOCCN(CCO)CCN(CCO)CC1`, the “activity, negative = inhibition” value is -16.8%.

As to `FC(F)(F)c1ccccc1-c1ccc2ncnc(N3CCOCC3)c2c1`, the concentration at half-maximal activity (AC50) was 0.631 µM (active).

As to `Cc1noc(C)c1-c1ccc2ncnc(N3CCN(C)CC3)c2c1`, the “activity, negative = inhibition” value is -24.5%.

Consider `Cc1ccc(C(C)C)n1C(=O)OC(C)(C)C`, for which the activity, negative = inhibition was 4.81% [at 11.4 µM].

With `COC(=O)Cc1c(C)nc2nc(NCc3ccccc3OC)[nH]n2c1=O`, the “activity, negative = inhibition” value is -29.7%.

Turning to `Nc1ncnc2c1ncn2CCCCC(=O)O`, the activity, negative = inhibition is 24.1% [at 11.4 µM].

For the compound `O=C(O)COc1c(Cl)cc(Cl)c2cccnc12`, the activity, negative = inhibition is 26% [at 11.4 µM].

For the compound `CO/N=C(/C)CCC(=O)OC[C@@H]1O[C@H](C#Cc2ccccc2)C=C[C@@H]1Oc1ccc(C)cc1`, the AC50 is 3.98 µM (active).

As for `CN1CCN(CC(=O)N2c3ccccc3Sc3cc4ccccc4cc32)CC1`, the activity, negative = inhibition was -1.84% [at 11.4 µM].

As for `CCOC(=O)C(/C(N)=N/C(=O)Nc1ccccc1)=C(\C)O`, the AC50 is 17.8 µM (active).

These data come from PubChem BioAssay AID1851 (National Center for Advancing Translational Sciences (NCATS), 2009).
